# Hits are enriched below; roughly 12% of the tested compounds scored in any of these assays.
# BAZ2B inh = inhibitors of human BAZ2B bromodomain; Q9UIF8; AlphaScreen BAZ2B-H3K14Ac peptide displacement; Potency, µM (doses to about 114 µM), hits mostly inhibitors; actives 4.4% (n = 360,000); AID 504333; note: nearly all actives have a fitted effect of over 60% in size
#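 BAZ2B (50 nM) with biotin-H3(5-23)K14Ac peptide (50 nM) in PBS pH 7.4, 0.01% Tween-20, preformed 30 min, then compound 30 min at room temperature; top concentration 110uM. AlphaScreen streptavidin donor/nickel chelate acceptor beads (10 ug/mL final), 20 min dark, signal read.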
# JMJD2A Tudor = inhibitors of human JMJD2A Tudor domain; O75164; AlphaScreen JMJD2A-Tudor / H3K4me3 peptide binding; Potency, µM (doses to about 114 µM), hits mostly inhibitors; actives 4.4% (n = 390,000); AID 504339; note: nearly all actives have a fitted effect of over 50% in size
# G9a inh = blocks human histone lysine methyltransferase G9a | actives 8.8% (n = 350,000) | AID 504332 | G9a H3K9 monomethylation, AlphaScreen, 2 h | Potency, µM (highest dose often 102 µM), hits mostly inhibitors; note: nearly all actives have a fitted effect of over 75% in size
# Target sequence (Q96KQ7 913-1193 limits assumed): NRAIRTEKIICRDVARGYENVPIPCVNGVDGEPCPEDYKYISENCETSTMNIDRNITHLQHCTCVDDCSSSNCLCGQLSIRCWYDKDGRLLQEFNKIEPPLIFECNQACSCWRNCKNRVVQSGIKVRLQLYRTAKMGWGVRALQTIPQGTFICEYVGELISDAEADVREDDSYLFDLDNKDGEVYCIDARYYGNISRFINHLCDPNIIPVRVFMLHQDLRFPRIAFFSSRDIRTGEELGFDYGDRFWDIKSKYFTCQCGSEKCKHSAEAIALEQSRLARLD
#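 Signal arises when biotinylated H3K9 peptide, once monomethylated, bridges streptavidin donor and antibody-captured acceptor beads. Enzyme at 20 nM was preincubated 15 min with test compounds; peptide 500 nM and SAM 20 uM then reacted for 2 h.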
# HP1b binding inh = HP1-beta chromodomain-methylated histone interaction inhibition. P83916. actives 0.56% (n = 390,000). AlphaScreen HP1-beta / biotin-H3K9me3 peptide binding. Potency, µM (highest dose often 114 µM), hits mostly inhibitors; note: nearly all actives have a fitted effect of over 70% in size
# Target sequence (P83916 whole entry, looked up): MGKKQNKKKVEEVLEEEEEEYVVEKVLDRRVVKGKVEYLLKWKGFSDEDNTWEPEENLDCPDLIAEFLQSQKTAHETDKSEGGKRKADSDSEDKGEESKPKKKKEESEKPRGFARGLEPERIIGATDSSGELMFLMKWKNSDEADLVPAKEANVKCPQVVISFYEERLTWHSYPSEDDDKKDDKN
#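 AlphaScreen: HP1-beta (50 nM) preformed 30 min with biotin-H3(1-18)K9me3 peptide (50 nM) in PBS pH 7.4, 0.01% Tween-20. Compound added for 30 min at RT, then streptavidin donor/nickel chelate acceptor beads (10 ug/mL) for 30 min.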
# L3MBTL1 inh = L3MBTL1 (human) inhibition. Q9Y468. AlphaScreen L3MBTL1–H3K9me1 peptide binding. Potency, µM (doses to about 57.1 µM), usual class: inhibitors. actives 0.66% (n = 230,000). AID 485360; note: nearly all actives have a fitted effect of over 60% in size
#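 L3MBTL1 (50 nM) pre-complexed 30 min with biotinylated H3(1-15)K9me1 peptide (75 nM), then compounds added for 30 min at room temperature; AlphaScreen streptavidin donor/nickel chelate acceptor beads (10 ug/mL final) read after 30 min dark incubation.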
# Sfp inh = inhibitors of Bacillus subtilis Sfp phosphopantetheinyl transferase; Q9F4F7; Biochemical Sfp PPTase activity, qHTS; Potency, µM, most hits filed as inhibitors; actives 3.5% (n = 310,000); AID 1490;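 note: the enzyme is Sfp with the accession as filed and its product quenches rhodamine fluorescence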
#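 Buffer: 50 mM Hepes-Na pH 7.6, 10 mM MgCl2, 0.01% Nonidet P-40, 0.01% BSA. Enzyme 15 nM, pre-exposed to compound 15 min; substrates then added and fluorescence change tracked over 30 min.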
# Numbers stand for hits; 0 = inactive; ? = inconclusive; - = not tested or not shown; ! = not active in a repeat; [ ] = another dose, or the depositor's remark. Calls come from the whole dose curve; as a rule, active = well fitted curve in the direction sought with a large enough effect; inconclusive = small, poorly fitted or top-dose-only effect, or another doubt; inactive = no such curve, though single readings can be large; an effect the other way counts as inactive or inconclusive.
SMILES,BAZ2B inh,JMJD2A Tudor,G9a inh,HP1b binding inh,L3MBTL1 inh,Sfp inh
CC[C@@H](CO)NC(=O)[C@@H]1C=C2c3cccc4c3c(cn4C)C[C@H]2N(C)C1,?,0,6.3µM!,0,0,0
CCN1C[C@]2(C)CC[C@H](OC)[C@@]34[C@H]1C1(OCO[C@@]15C[C@H](OC)C1C[C@]3(O)C5[C@H]1OC)[C@@H](O)[C@H]24,-,-,-,-,-,0
Oc1cccc[c]1[Hg][Cl],-,-,?,-,-,0.14µM
CN1CCc2nc(N)c(C#N)c(-c3ccccc3)c2C1,0,0,0,0,0,0
COc1ccc(O)c(CN2CCCC(C(=O)c3sccc3C)C2)c1 (stereo unspecified),?,0,50µM,0,0,0
CCOC(=O)c1c(C)n(COCCO)c2ccc(O)cc12,0,0,0,0,0,0
CC[C@]1(O)CC[C@H]2[C@@H]3CCC4=CCCC[C@@H]4[C@H]3CC[C@@]21C,-,-,?,-,-,0
COc1ccccc1NC(=O)CCn1cnc2onc(-c3ccc(F)cc3)c2c1=O,0,0,0,0,-,-
O=c1[nH]c(O)c(C=Nc2ccccc2Oc2ccccc2)c(=O)[nH]1,0,?,0,0,0,0
CNCCc1c[nH]c2ccc(O)cc12,-,22µM,10µM,?,-,0
O=c1c2ccccc2nc(-c2ccccc2)n1-c1ccccc1,0,0,0,0,0,0
CN1CCN(C(=O)Cc2ccccc2)CC1,0,0,0,0,0,0
C[C@H]1C(=O)O[C@@H]2CCN3CC=C(COC(=O)[C@@](C)(O)[C@@]1(C)O)[C@H]23,-,-,0[21.5 µM],-,-,?
COc1cc(/C=C/[N+](=O)[O-])ccc1OC(=O)c1cccnc1,0,0,3.55µM,0,0,0
C=C1C([C@@H](O)C[C@H](C)C2O[C@@]3(CCCCO3)CC[C@H]2C)OC2CC[C@@]3(CC[C@@H](/C=C/[C@@H](C)C4CC(C)=C[C@]5(O4)O[C@H](C[C@@](C)(O)C(=O)O)CCC5O)O3)OC2[C@@H]1O (stereo partly specified),-,-,0,-,-,0
O=C1CC2OCC=C3CN4CC[C@]56c7ccccc7N1[C@H]5[C@H]2C3C[C@H]46 (stereo partly specified),-,-,-,-,-,0
[N-]=[N+]=CC(=O)OC[C@H](N)C(=O)O,0,32µM,0,0,0,0
C[C@@H]1NCCc2cc(O)c(O)cc21,0,20µM,1.8µM,?,0,?
CN(C)CCOc1ccc(/C(=C(/CCCl)c2ccccc2)c2ccccc2)cc1,-,25µM,?,0,-,0
O=[N+]([O-])/C=C/c1ccc2c(c1)OCO2,-,-,2.12µM,-,-,-
O=c1[nH]c(=O)n(Cc2ccccc2)c(O)c1C=Nc1ccc(CN2CCOCC2)cc1,0,0,?,0,0,56µM
COc1cc(OC)c(OC)cc1CNCCc1cccc(F)c1,56µM,7.9µM,0,?,-,0
CC1(C)c2[nH]c3ccccc3c2C[C@@H]2C(=O)N(Cc3ccccc3F)C(=O)N21,-,?,-,0,-,-
c1cnc(N2CCNCC2)nc1,?,?,18µM,0,0,0
CCOC(=O)/C=C(C)/C=C/CC(C)CCCC(C)C (stereo unspecified),-,-,0[12.7 µM],-,-,0
SMILES,BAZ2B inh,JMJD2A Tudor,G9a inh,HP1b binding inh,L3MBTL1 inh,Sfp inh
CN(C)c1ccc(/C=C2/C(=O)NC(=O)N(CCc3ccc(F)cc3)C2=O)cc1,?,28µM,?,0,0,0
CCCc1cnc2c(c1SCC(=O)Nc1ccc([N+](=O)[O-])cc1)c(=O)n(C)c(=O)n2C,0,0,12.6µM,0,-,-
O=C(O)CCC(CP(=O)(O)O)C(=O)O (stereo unspecified),-,-,-,-,-,0
CC[C@]1(c2cccc(O)c2)CCCCN(C)C1,-,-,0[21.5 µM],-,-,0
CC/C=C\C[C@@H](/C=C/C=C\C/C=C\C/C=C\CCCC(=O)O)OO,-,-,-,-,-,0
CNCCc1ccc(OC)c(OC)c1,0,0,?,0,-,0
CSc1ncc(/C=C2/C(=O)NC(=O)N(c3ccc(C)cc3)C2=O)cn1,0,0,10µM,0,0,45µM
O=[N+]([O-])c1cc([As](=O)(O)O)ccc1O,0,89.1µM,0[12.7 µM],0,?,0
CCN1CCN(c2ccc(N)cc2C)CC1,?,?,32µM,0,0,0
CC(=O)O[C@@H]1CN2CCC1CC2,-,-,-,-,-,0
C=CCN1C(=O)/C(=C/c2ccc3c(c2)CCCN3CCC)C(=O)NC1=S,45µM,56µM,14µM,?,0,25µM
Cn1c(O)c(C(c2ccccn2)c2c(O)n(C)c(=S)[nH]c2=O)c(=O)[nH]c1=S,50µM,79µM,0[0.0925 µM],0,0,79µM
COc1cc(OC)c(OC)cc1CN1CCN(C(=O)Cc2ccccc2)CC1,?,18µM,7.9µM,?,0,0
Cn1cccc1/C=C1/C(=O)NC(=O)N(Cc2ccccc2)C1=O,45µM,0,?,0,0,0
Cc1ccc(C)c(N2CCN(C(=O)C3CCN(Cc4nc(-c5cccc(Cl)c5)oc4C)CC3)CC2)c1,8.9µM,40µM,?,0,-,-
Cc1ccc(/C=C2/C(=O)NC(=O)N(CCc3ccc(F)cc3)C2=O)s1,0,?,0,0,0,0
O=C1NCCN2CCCC12 (stereo unspecified),0,0,12.6µM,0,0,0
CCC(CO)NC(=O)C1C=C2c3cccc4[nH]cc(c34)CC2N(C)C1 (stereo unspecified),0,0,?,0,0,0
COc1cccc(CCNCc2cccc(C(F)(F)F)c2)c1,56µM,2.5µM,10µM,?,0,0
COc1cccc(C2(C#N)CCN(C)CC2)c1,-,0,0,0,-,0
CN(CCOc1ccc(C=C2C(=O)NC(=O)NC2=O)cc1)c1ccccn1,0,?,45µM,0,0,79µM
CCOc1cc(/C=C2\C(=O)NC(=O)N(CCc3ccc(F)cc3)C2=O)ccc1O,0,0,40µM,0,-,71µM
O=C1NC(=O)N(c2ccccc2F)C(=O)/C1=C/c1cn(CC(=O)N2CCOCC2)c2ccccc12,0,0,16µM,0,-,?
O=c1[nH]c(=S)[nH]c(O)c1N=Nc1ccc(-c2ccccc2)cc1[N+](=O)[O-],7.9µM,-,11µM,-,?,79µM
O=C(c1c[nH]c(C(=O)C(Cl)(Cl)Cl)c1)c1ccccc1Cl,?,?,0,0,-,0
CN(C)P(=O)(NC(=O)c1cccn1C)N(C)C,0,0,0,0,-,0
NCCCC[C@H](NC(=O)[C@H](Cc1ccccc1)NC(=O)[C@H](CCCN=C(N)N)NC(=O)[C@@H](N)Cc1ccc(O)cc1)C(N)=O,-,-,0,-,-,0
c1cnc(N2CC3(CCNCC3)C2)nc1,-,-,0[12.7 µM],-,-,0
COc1ccc2[nH]c(C)c(CCNCc3cn(C)c4ccccc34)c2c1,17.8µM,3.16µM,7.08µM,0,?,-

# Assay outcomes from PubChem.
